Hit rate of the full screen: of about 5,400 compounds, about 190 (3.5%) showed an effect of 50% or more. The list comes from a sample in which strong results are over-represented; it also holds similar structures and randomly drawn compounds.
Each molecule was assayed on Vero-E6 (assay: primary screen, phospholipidosis by LipidTOX staining; higher = more effect of the substance). Conditions: 10 µM.
Outline: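 Drug-induced phospholipidosis detected with HCS LipidTOX Red reagent in Vero-E6 cells. Compounds tested at 10 μM, with amiodarone (10 μM) as positive control and DMSO (0.1 v/v %) as vehicle.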
CCCCCCCCCCCCCCCC(=O)OC[C@@H](NC(=O)C(Cl)Cl)[C@H](O)c1ccc([N+](=O)[O-])cc1 showed a result_ITMP of -1.35%.
O=C([O-])CN(CCN(CC(=O)[O-])CC(=O)O)CCN(CC(=O)[O-])CC(=O)O was tested, and the result_ITMP was 0.03%.
Molecule C[C@@H]1[C@H](O)[C@@H](C)/C=C/C=C/C=C/C=C/C=C/C=C/C=C/[C@H](O[C@@H]2O[C@H](C)[C@@H](O)[C@H](N)[C@@H]2O)C[C@@H]2O[C@](O)(C[C@@H](O)C[C@@H](O)[C@H](O)CC[C@@H](O)C[C@@H](O)CC(=O)O[C@H]1C)C[C@H](O)[C@H]2C(=O)O has a result_ITMP of 0.23%.
COc1ccccc1N1CCN(CCCCN2C(=O)CCC2=O)CC1 was tested, and the result_ITMP was 6.62%.
c1ccc(C2CN3CCSC3=N2)cc1 (stereo not drawn) [R4A_0001404_001 / SPE_K73107279] showed a result_ITMP of -7.98%.
For O=C(NN1C(=O)[C@@H]2[C@@H]3C=C[C@@H]([C@H]4C[C@@H]34)[C@@H]2C1=O)c1ccc(C(F)(F)F)cc1, the result_ITMP was -0.89%.
With CNC(=O)c1ccccc1Nc1nc(Nc2ccc(N3CCOCC3)cc2OC)ncc1Cl the result_ITMP was 3.78%.
In the case of Nc1ncnc2c1c(-c1cccc(OCc3ccccc3)c1)cn2[C@H]1C[C@@H](CN2CCC2)C1, the result_ITMP is reported as 69.4%.
With CN1CCCC(CN2c3ccccc3Sc3ccccc32)C1 (stereo not drawn) the result_ITMP was 42.2%.
Work on O=C(CCCN1CCC2(CC1)C(=O)N(Cc1cccc(F)c1)CN2c1ccccc1)c1ccc(F)cc1 yielded a result_ITMP of 89%.
CC(C)[C@@H]1C(=O)N(S(C)(=O)=O)[C@@H]2CCN(C(=O)/C=C/CN3CCCCC3)[C@H]21 showed a result_ITMP of 0.42%.
Molecule Cn1cnc2nc(O)nc(O)c21 has a result_ITMP of 0.82%.
Work on CCCCCCCCCC(=O)OCCN1CCN(CCCN2c3ccccc3Sc3ccc(C(F)(F)F)cc32)CC1 yielded a result_ITMP of 5.56%.
O=C([O-])CCC(=O)OC[C@H](NC(=O)C(Cl)Cl)C(O)c1ccc([N+](=O)[O-])cc1 (stereo partly drawn) showed a result_ITMP of 1.81%.
In the case of CC1(C)S[C@@H]2C(N3C(=O)[C@@H](c4ccccc4)NC3(C)C)C(=O)N2[C@H]1C(=O)[O-] (stereo partly drawn), the result_ITMP is reported as -1.52%.
COC(=O)N[C@H](C(=O)N1CCC[C@H]1c1ncc(-c2ccc3c(c2)O[C@@H](c2ccccc2)n2c-3cc3cc(-c4cnc([C@@H]5CCCN5C(=O)[C@@H](NC(=O)OC)C(C)C)[nH]4)ccc32)[nH]1)C(C)C was tested, and the result_ITMP was 3.24%.
COc1ccc(NC(=O)c2ccc(-c3ccc(-c4noc(C)n4)cc3C)cc2)cc1OCCN(C)C gave a result_ITMP of 81.5%.
For Cn1ncc(Cl)c1-c1cc(C(=O)N[C@H](CN)Cc2cccc(F)c2)sc1Cl, the result_ITMP was 69.5%.
Cc1c(-c2ccc(O)cc2)n(Cc2ccc(OCCN3CCCCCC3)cc2)c2ccc(O)cc12 gave a result_ITMP of 57.2%.
With Cn1cnc([N+](=O)[O-])c1Sc1[nH]cnc2ncnc1-2 the result_ITMP was -1.78%.
In the case of C[C@H]1Oc2cc(cnc2N)-c2c(nn(C)c2C#N)CN(C)C(=O)c2ccc(F)cc21 [R4A_0001637_001 / SPE_A23124853], the result_ITMP is reported as -7.18%.
With CN1CCCC1CCSc1ccc(O)cc1 (stereo not drawn) the result_ITMP was 2.34%.
With CCOC(=O)OC(C)OC(=O)C1N2C(=O)C(NC(=O)[C@H](N)c3ccccc3)C2SC1(C)C (stereo partly drawn) the result_ITMP was -2.51%.
Molecule O=C(NOCCO)c1cc(CN2OCCCC2=O)c(F)c(F)c1Nc1ccc(I)cc1F has a result_ITMP of -1.3%.
Cc1ccc2nc(N)nc(O)c2c1Sc1ccncc1 was tested, and the result_ITMP was 3.27%.
Cc1ccc(S(=O)(=O)[N-]Cl)cc1 gave a result_ITMP of -2.26%.
Work on N[C@@]1(C(=O)O)CC[C@H](C(=O)O)C1.N[C@]1(C(=O)O)CC[C@@H](C(=O)O)C1 yielded a result_ITMP of -0.35%.
For COc1ccc(NS(=O)(=O)c2ccc(I)cc2)cc1N1CCN(C)CC1, the result_ITMP was 16.4%.
In the case of COc1ccc(C(=O)c2c(C)n(CCN3CCOCC3)c3ccccc23)cc1, the result_ITMP is reported as 0.58%.
CC(C)(C)c1ccc(-c2nc3cccc(N4CCN(Cc5ccc6nccnc6c5)CC4)c3[nH]2)cc1 showed a result_ITMP of 5.05%.
With CSc1ccccc1Nc1nc(N2CCNCC2)nc2c(NCC3CC3)ncnc12 the result_ITMP was 79.3%.
Molecule COc1cc(OC2CCN(C)CC2)ccc1Nc1ncc2c(n1)n(C1CCCC1)c(=O)n2C has a result_ITMP of 37.2%.
For NC(=O)c1cc[n+](CC2=C(C(=O)[O-])N3C(=O)[C@@H](NC(=O)[C@@H](c4ccccc4)S(=O)(=O)[O-])[C@H]3SC2)cc1, the result_ITMP was 4.59%.
CCCCCCCCCCCCCCCC(=O)OCCC1CCN(CCCN2c3ccccc3Sc3ccc(S(=O)(=O)N(C)C)cc32)CC1 showed a result_ITMP of -5.2%.
O=C([O-])c1nc(=O)[nH]c(=O)[nH]1 showed a result_ITMP of -2.23%.
In the case of COC(=O)[C@]12CCC(C)(C)C[C@H]1[C@H]1C(=O)C=C3[C@@]4(C)C=C(C#N)C(=O)C(C)(C)[C@@H]4CC[C@@]3(C)[C@]1(C)CC2, the result_ITMP is reported as -10.9%.
Molecule CCN(CC)CCCC(C)Nc1c2ccc(Cl)cc2nc2ccc(OC)cc12 (stereo not drawn) has a result_ITMP of 110%.
For COc1ccc2nc3ccc(Cl)cc3c(SCCCN)c2c1, the result_ITMP was -9.55%.
For O=C(Nc1ccccc1)OCC(CN1CCCCC1)OC(=O)Nc1ccccc1 (stereo not drawn), the result_ITMP was 54.4%.

Source: PMC13083723 (Patterns, 2026)
